Columns and labels:
[1] = biological target: Dual specificity mitogen-activated protein kinase kinase 1 (Homo sapiens) (UniProt Q02750); details: at 1 µM
[2] = biological target: Dual specificity mitogen-activated protein kinase kinase 1 (Homo sapiens) (UniProt Q02750); details: at 10 µM
[3] = biological target: Maternal embryonic leucine zipper kinase (Homo sapiens) (UniProt Q14680); details: at 1 µM
[4] = biological target: Maternal embryonic leucine zipper kinase (Homo sapiens) (UniProt Q14680); details: at 10 µM
[5] = biological target: Misshapen-like kinase 1 (Homo sapiens) (UniProt Q8N4C8); details: at 10 µM
[6] = biological target: T1, Dual specificity mitogen-activated protein kinase kinase 6 (Homo sapiens) (UniProt P52564); details: at 1 µM
T1 sequence (whole entry): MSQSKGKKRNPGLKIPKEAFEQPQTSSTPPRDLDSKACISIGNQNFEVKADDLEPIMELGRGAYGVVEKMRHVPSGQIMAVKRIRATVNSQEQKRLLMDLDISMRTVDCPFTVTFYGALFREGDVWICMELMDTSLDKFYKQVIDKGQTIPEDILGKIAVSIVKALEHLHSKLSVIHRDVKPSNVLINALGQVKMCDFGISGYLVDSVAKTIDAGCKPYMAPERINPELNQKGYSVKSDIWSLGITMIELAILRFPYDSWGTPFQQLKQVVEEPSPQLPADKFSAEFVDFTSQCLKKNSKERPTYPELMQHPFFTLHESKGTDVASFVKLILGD

[7] = biological target: T1, Dual specificity mitogen-activated protein kinase kinase 6 (Homo sapiens); details: at 10 µM
[8] = biological target: T2, Dual specificity mitogen-activated protein kinase kinase 7 (Homo sapiens) (UniProt O14733); details: at 1 µM
T2 sequence (whole entry): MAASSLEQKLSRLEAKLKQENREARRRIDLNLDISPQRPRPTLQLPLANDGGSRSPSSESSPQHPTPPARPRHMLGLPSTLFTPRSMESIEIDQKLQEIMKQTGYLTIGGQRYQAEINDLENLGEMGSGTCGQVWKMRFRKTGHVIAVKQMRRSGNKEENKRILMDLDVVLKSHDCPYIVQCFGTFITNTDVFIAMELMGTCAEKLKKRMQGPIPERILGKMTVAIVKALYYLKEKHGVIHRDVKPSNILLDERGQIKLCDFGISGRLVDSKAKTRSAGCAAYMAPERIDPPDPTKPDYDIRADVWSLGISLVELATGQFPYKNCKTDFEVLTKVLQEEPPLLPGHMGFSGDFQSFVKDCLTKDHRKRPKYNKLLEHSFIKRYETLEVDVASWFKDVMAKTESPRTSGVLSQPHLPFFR

[9] = biological target: T2, Dual specificity mitogen-activated protein kinase kinase 7 (Homo sapiens); details: at 10 µM
[10] = biological target: Misshapen-like kinase 1 (Homo sapiens) (UniProt Q8N4C8); details: at 1 µM

Sequence of Misshapen-like kinase 1 (Homo sapiens) (Q8N4C8 whole entry, looked up): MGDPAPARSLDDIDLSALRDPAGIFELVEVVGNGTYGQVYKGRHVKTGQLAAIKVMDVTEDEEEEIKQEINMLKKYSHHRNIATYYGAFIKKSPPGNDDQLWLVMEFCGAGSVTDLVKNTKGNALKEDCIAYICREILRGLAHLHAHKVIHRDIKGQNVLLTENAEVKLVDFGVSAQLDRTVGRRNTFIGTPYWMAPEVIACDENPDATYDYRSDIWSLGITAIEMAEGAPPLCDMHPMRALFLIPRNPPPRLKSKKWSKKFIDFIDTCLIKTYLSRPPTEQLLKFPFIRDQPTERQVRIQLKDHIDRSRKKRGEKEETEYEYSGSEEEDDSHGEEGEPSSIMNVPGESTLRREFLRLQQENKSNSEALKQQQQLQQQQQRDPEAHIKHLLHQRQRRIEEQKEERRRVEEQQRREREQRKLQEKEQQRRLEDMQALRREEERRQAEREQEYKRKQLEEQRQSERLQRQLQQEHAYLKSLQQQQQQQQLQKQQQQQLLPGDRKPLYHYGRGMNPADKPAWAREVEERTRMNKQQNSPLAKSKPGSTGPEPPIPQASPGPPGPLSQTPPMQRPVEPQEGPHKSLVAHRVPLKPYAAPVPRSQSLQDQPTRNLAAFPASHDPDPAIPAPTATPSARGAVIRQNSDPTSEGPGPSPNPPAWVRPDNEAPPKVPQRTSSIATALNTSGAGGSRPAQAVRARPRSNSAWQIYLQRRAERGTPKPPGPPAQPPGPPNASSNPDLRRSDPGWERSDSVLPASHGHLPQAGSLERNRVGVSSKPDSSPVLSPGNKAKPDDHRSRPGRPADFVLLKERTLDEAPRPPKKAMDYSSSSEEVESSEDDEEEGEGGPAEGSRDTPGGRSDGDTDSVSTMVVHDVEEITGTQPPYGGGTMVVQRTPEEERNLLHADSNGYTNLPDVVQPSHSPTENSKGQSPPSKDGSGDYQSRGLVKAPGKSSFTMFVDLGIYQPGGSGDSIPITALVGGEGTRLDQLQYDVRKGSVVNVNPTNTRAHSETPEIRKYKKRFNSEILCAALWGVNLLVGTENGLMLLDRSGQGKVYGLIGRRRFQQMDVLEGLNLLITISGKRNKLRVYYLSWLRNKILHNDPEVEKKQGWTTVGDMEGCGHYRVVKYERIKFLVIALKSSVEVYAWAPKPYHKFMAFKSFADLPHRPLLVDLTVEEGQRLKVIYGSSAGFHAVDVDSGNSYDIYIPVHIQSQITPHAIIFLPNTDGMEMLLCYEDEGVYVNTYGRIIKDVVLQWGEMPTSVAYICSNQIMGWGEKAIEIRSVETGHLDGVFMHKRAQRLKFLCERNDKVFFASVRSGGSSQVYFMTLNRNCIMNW
Sequence of Dual specificity mitogen-activated protein kinase kinase 1 (Homo sapiens) (Q02750 whole entry): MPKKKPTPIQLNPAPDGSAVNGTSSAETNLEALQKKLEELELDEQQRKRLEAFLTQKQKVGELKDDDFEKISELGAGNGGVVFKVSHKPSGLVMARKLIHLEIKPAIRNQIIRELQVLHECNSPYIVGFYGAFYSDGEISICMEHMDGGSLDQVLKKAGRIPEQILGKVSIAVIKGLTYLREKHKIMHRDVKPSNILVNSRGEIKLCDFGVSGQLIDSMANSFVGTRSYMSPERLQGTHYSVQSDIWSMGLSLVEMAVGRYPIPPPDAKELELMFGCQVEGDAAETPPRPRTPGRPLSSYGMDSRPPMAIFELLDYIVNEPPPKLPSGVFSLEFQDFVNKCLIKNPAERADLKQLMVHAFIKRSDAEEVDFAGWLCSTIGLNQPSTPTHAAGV
Sequence of Maternal embryonic leucine zipper kinase (Homo sapiens) (Q14680 whole entry, looked up): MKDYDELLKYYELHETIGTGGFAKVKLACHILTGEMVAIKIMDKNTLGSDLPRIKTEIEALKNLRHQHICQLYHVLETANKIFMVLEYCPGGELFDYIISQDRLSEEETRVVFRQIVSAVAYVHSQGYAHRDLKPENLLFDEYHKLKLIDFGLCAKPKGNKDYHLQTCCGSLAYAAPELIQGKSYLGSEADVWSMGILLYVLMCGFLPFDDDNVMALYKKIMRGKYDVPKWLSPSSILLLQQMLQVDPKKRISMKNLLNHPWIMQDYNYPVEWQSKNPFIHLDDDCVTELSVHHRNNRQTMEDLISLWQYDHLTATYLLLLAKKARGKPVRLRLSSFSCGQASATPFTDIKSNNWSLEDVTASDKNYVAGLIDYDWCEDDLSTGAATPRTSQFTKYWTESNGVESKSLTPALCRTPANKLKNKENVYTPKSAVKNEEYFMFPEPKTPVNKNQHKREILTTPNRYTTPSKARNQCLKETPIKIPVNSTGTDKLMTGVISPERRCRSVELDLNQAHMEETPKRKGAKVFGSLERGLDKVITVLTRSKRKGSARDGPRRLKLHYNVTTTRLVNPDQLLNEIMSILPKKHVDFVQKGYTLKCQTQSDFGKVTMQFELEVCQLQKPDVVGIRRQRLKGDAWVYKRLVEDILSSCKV

| Compound | residual activity [1] [%] | residual activity [2] [%] | residual activity [3] [%] | residual activity [4] [%] | residual activity [5] [%] | residual activity [6] [%] | residual activity [7] [%] | residual activity [8] [%] | residual activity [9] [%] | residual activity [10] [%] |
| --- | --- | --- | --- | --- | --- | --- | --- | --- | --- | --- |
| CCn1cnc2c(Nc3cccc(Cl)c3)nc(N[C@@H]3CCCC[C@@H]3N)nc21 | 87 | 25 | 59 | 18 | 80 | 99 | 78 | 86 | 91 | – |
| c1cc(-c2cnn3cc(-c4ccc(OCCN5CCCCC5)cc4)cnc23)ccn1 | 123 | 117 | 5 | -1 | 13 | – | – | – | – | 59 |
| CC(C)[C@H](CO)Nc1nc(Nc2cccc(Cl)c2)c2ncn(C(C)C)c2n1 | – | – | 66 | 18 | – | 97 | 64 | 75 | – | – |
| CCc1nc(-c2ccc(OC)cc2)[nH]c1-c1ccncc1 | – | – | – | 65 | – | – | – | – | – | – |
| O=c1[nH]c2ccccc2n1C1CCN(Cc2ccc(-c3nc4cc5[nH]cnc5cc4nc3-c3ccccc3)cc2)CC1 | 127 | 62 | 94 | 65 | 80 | 80 | 90 | 112 | 112 | 97 |
| COC(=O)[C@@]1(O)C[C@H]2O[C@]1(C)n1c3ccccc3c3c4c(c5c6ccccc6n2c5c31)C(=O)NC4 | – | – | 1 | -1 | 1 | – | – | 7 | 0 | 0 |
| COc1ccc2c(c1)/C(=C/c1cnc[nH]1)C(=O)N2 | 62 | 11 | 24 | 3 | 14 | – | – | 71 | 16 | 68 |
| CC(C)(C)c1cc(C=C(C#N)C#N)cc(Br)c1O | 113 | 96 | – | – | 113 | – | 115 | – | 102 | 122 |
| COc1cc(OC)c(/C=C2\C(=O)Nc3ccccc32)c(OC)c1 | – | – | 104 | 77 | 50 | 105 | 87 | 98 | 96 | 105 |
| C[S+]([O-])c1ccc(-c2nc(-c3ccc(F)cc3)c(-c3ccncc3)[nH]2)cc1 (stereo unspecified) | 113 | 110 | 107 | 84 | 63 | 43 | 3 | 86 | 68 | 112 |
| COc1cc2ncnc(Nc3ccc(OCc4ccccc4)cc3)c2cc1OC | 115 | 84 | 79 | 77 | 71 | 90 | 87 | 102 | 85 | 87 |
| N/C(=N\[N+](=O)[O-])N/N=C\c1ccc(-c2cccc([N+](=O)[O-])c2)o1 | – | – | 92 | 85 | 78 | 88 | 83 | – | – | 99 |
| COc1ccc2c(c[n+](C)c3c4cc5c(cc4ccc23)OCO5)c1OC | 125 | 119 | 84 | 31 | 75 | – | 130 | 110 | 71 | 97 |
| O=C1NC(=O)c2c1c1c3ccccc3n3c1c1c2c2ccccc2n1C1CCC3O1 | 40 | 51 | 55 | 72 | 71 | 27 | 10 | 100 | 98 | 86 |
| O=C1Nc2ccc3ncsc3c2/C1=C/c1c[nH]cn1 | 15 | 1 | 6 | 1 | 6 | -1 | 1 | 43 | 12 | 27 |
| O=[N+]([O-])/C=C/c1ccc2c(c1)OCO2 | 127 | 120 | 78 | 84 | 82 | 85 | 103 | 112 | 84 | 97 |
| O=C1c2ccccc2-c2nc3nnnn3nc21 | – | – | 67 | 33 | 107 | – | 116 | 66 | 39 | 105 |
